This is part of a sample that, as a whole, favours compounds with a hit. Of some 83,000 tested, about 20% had one in any assay.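 96-well plates, one dose, 48 hours. Percent growth reported; active if below 10.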 Unmarked numbers belong to inactive results. Active and inactive are the calls of the source.
How the values were obtained:
Assay in all cases: NCI-60 one-dose screen, 48 h (100 = growth as untreated, 0 = no growth, -100 = all killed)
Details in all cases: 10 µM unless noted
[1] = test system: T-47D breast
[2] = test system: BT-549 breast
[3] = test system: MDA-MB-435 melanoma
[4] = test system: SW-620 colon
[5] = test system: MCF7 breast
[6] = test system: HCT-116 colon
[7] = test system: HCC-2998 colon
[8] = test system: KM12 colon

SMILES	growth [1]	growth [2] [%]	growth [3]	growth [4]	growth [5]	growth [6]	growth [7]	growth [8]
CC1(C)CC[C@]2(C(=O)O)CC[C@]3(C)C(=CC[C@@H]4[C@@]5(C)CC[C@H](NOCCCN)C(C)(C)[C@@H]5CC[C@]43C)[C@@H]2C1	73.1%	80	91.7%	83.8%	68.2%	57.2%	76.3%	80.9%
CC1=C(SCC(=O)OCCCCCC(C)C)C(=O)c2ccccc2C1=O	74.3%	94.4	102%	99.3%	72.1%	89.7%	110%	91.2%
CCOC(=O)c1c(N)c(C#N)cn1Cc1ccc(Cl)cc1Cl	78.3%	81.8	-7.54% (active)	44.9%	59.2%	64%	73%	60.1%
Cc1csc(/N=C(N)/N=C(\N)c2cccs2)n1	95.9%	134	106%	106%	81.2%	107%	116%	97.8%
COc1cccc(N2CCN(C3=C(Cl)C(=O)c4ncccc4C3=O)CC2)c1	-48.1% (active)	105	3.36% (active)	14.3%	19.1%	1.4% (active)	106%	94.5%
Cn1cc(-c2nn3cc(-c4ccncc4)nc3s2)c2cc(Br)ccc21	37.5%	49.5	32.4%	42.3%	26.2%	25%	58.9%	65.8%
CC[C@]12CC(C(=O)OC)=C3Nc4ccccc4[C@@]34CCN(C14)[C@@H]1c3cc4c(cc3O[C@@H]1[C@H]2O)NC1=C(C(=O)OC)C[C@@]2(CC)C3N(CC[C@@]143)C[C@H]1O[C@H]12 (some centres not stated)	18.2%	33.9	-10.9% (active)	23.5%	4.36% (active)	2.44% (active)	-41.3% (active)	13.4%
Brc1ccc(-c2cc(-c3ccc4c(c3)OCCO4)n[nH]2)s1	22.5%	62	-38.1% (active)	34.7%	7.62% (active)	24.7%	42.1%	28.2%
Cc1[nH]c(C(=O)Nc2ccccc2OCc2cccc(C(=O)NCCN)c2)cc1Cl	87.1%	104	20.6%	32.4%	11.3%	38.2%	109%	86.4%
O=C(CCCCCCNC(=O)C(O)(O)C(F)(F)F)Nc1nc2ccccc2s1	12.1%	13	4.88% (active)	4.75% (active)	9.8% (active)	2.81% (active)	-39.8% (active)	7.52% (active)
COc1cc2cc(Oc3ccc(NC(=O)Nc4ccc(F)c(C(F)(F)F)c4)cc3)c(C)nc2cc1OCCN(C)C	91.4%	99	98.2%	53.7%	-89.6% (active)	107%	104%	102%
O=C(CSc1nc2ccccc2c(=O)n1-c1ccccc1)Nc1ccc(S(=O)(=O)Nc2nccs2)cc1	69.3%	45.2	84.1%	67.9%	57.6%	37.7%	118%	94.4%
CC1=C(C)C(=O)C(Nc2ccc3c(c2)OCCO3)=C(Br)C1=O	80.5%	101	102%	107%	78.2%	90.6%	102%	93.7%
C/C(=N\NC(=O)Nc1ccccc1)c1nnn(-c2ccc([N+](=O)[O-])cc2)c1C	98.2%	111	104%	104%	97.9%	99.5%	106%	101%

— PubChem BioAssay (NCI)
